Measurements as given in PubChem BioAssay.
Several values for one entry are separate records, joined by “and”; a condition that tells them apart may be missing. Identical values can stand only once. Records with an inconclusive call do not appear. Activity calls are given as the source filed them.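 How the source made its calls, unless noted: active means efflux inhibition above 0.42, the validation set average plus 4 SD; inconclusive means no clear call, values can overlap the other calls; inactive means the rest.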

Tests used:
[1] = rapamycin-like changes in RPL19A-GFP expression – cell-based, S. cerevisiae, multiplex flow cytometry, primary screen (AID 1862; in the data active means percent of DMSO control GFP below about 86%;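 further: lower values mimic rapamycin by blocking the RPL19A rise seen in DMSO cells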); details: S. cerevisiae RPL19A-GFP strain, flow cytometry fluorescence, 3 h; at 10 µM; stronger effect = lower value
[2] = TOR pathway GLN3 branch reporter MEP2-GFP changes – S. cerevisiae, multiplex flow cytometry, primary screen (AID 1867;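 active means GFP response, as percent of the DMSO control, above the screen-wide mean plus 3 SD, about 139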;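 further: median GFP channel fluorescence of barcode-gated MEP2-GFP cells measured by flow cytometry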); details: S. cerevisiae MEP2-GFP strain, 3 h, at 10 µM, stronger effect = higher value, 100% means same as DMSO wells
[3] = TOR pathway RTG branch CIT2 reporter changes – S. cerevisiae, GFP fusion, multiplex flow cytometry, primary screen (AID 1870;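 active means percent response above a set limit, the screen-wide mean plus 3 SD, cut at about 130% in these data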;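 further: barcoded CIT2-GFP strain pooled with four other GFP strains with rapamycin as positive control; median GFP fluorescence per well over plate mean of DMSO wells so 100% = DMSO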); details: S. cerevisiae CIT2-GFP expression, 3 h, at 10 µM, stronger effect = higher value
[4] = TOR pathway LAP4-GFP level changes – S. cerevisiae, multiplex flow cytometry, primary screen (AID 1873;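 active means GFP signal, as percent of the solvent control, above the screen mean plus 3 SD, about 149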); details: S. cerevisiae LAP4-GFP expression, 3 h, at 10 µM, stronger effect = higher value
[5] = yeast AGP1-GFP level changes, GLN3 branch – cell-based, multiplex flow cytometry, S. cerevisiae, primary screen (AID 1887;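 active means GFP signal above the screen-wide mean plus 3 SD, that is over about 124.5% of the solvent control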;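 further: AGP1-GFP fusion strain of S. cerevisiae within a five-strain barcoded multiplex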); details: 3 h, at 10 µM, stronger effect = higher value
[6] = reduced mouse 2C T cell binding to pMHC/ICAM-1 vesicles – MLPCN validation set, flow cytometry, LFA-1/ICAM-1 modulator project, pilot screen (AID 2523;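 active means response below a set limit, under 55% cells CD8-positive and vesicle-bound, and CD8 cells' 90th-percentile brightness under 279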;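 on vesicle binding response: mean PE anti-B7-1 fluorescence of CD8+ cells relative to row control; 100% = QL9-loaded vesicles with DMSO vehicle in the same plate row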); details: 2C mouse CD8+ T cells, at 7 µM, stronger effect = lower value; double positive events: measured here: CD8+/vesicle+ event percentage
[7] = target: Integrin beta-1 (Homo sapiens) + Integrin alpha-4 (Homo sapiens) (UniProt P13612+P05556); assay: alpha4beta1 integrin LIBS antibody binding reduction – U937 cells, HUTS-21 mAb, flow cytometry, validation set, VLA-4 allosteric modulator project, pilot screen (AID 2674;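 active means inhibition above 50%, about 3 SD of the validation set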;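 further: antibody binding induced by the VLA-4 ligand LDV present at three times its Kd; 0% = LDV ligand with antibody and no compound and 100% = antibody without LDV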); details: HUTS-21 LIBS mAb binding, at 6.7 µM, stronger effect = higher value, binding induced by LDV ligand
Integrin beta-1 (Homo sapiens) + Integrin alpha-4 (Homo sapiens), sequence (P05556 whole entry, looked up): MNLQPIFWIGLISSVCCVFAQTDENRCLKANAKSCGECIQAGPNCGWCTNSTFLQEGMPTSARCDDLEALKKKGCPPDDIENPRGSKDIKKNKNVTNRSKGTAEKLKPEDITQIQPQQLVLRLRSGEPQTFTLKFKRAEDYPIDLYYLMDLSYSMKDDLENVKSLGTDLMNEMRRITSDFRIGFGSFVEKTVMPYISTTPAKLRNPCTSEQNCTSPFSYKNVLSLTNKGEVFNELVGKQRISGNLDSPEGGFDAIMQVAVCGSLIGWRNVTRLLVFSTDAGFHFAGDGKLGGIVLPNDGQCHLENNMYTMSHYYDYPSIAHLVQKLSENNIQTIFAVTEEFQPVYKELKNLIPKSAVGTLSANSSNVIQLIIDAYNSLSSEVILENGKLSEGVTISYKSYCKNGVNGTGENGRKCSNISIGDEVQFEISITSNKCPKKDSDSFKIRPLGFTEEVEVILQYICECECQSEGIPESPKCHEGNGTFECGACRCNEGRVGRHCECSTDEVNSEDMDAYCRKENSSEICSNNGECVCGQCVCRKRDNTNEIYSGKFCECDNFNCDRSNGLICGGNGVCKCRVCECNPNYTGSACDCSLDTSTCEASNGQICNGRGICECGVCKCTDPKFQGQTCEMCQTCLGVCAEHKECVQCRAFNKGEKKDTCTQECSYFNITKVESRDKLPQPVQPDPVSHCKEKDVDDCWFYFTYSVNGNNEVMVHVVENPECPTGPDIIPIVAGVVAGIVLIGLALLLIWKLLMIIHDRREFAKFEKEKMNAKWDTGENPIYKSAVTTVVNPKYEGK
Integrin beta-1 (Homo sapiens) + Integrin alpha-4 (Homo sapiens), sequence (P13612 whole entry, looked up): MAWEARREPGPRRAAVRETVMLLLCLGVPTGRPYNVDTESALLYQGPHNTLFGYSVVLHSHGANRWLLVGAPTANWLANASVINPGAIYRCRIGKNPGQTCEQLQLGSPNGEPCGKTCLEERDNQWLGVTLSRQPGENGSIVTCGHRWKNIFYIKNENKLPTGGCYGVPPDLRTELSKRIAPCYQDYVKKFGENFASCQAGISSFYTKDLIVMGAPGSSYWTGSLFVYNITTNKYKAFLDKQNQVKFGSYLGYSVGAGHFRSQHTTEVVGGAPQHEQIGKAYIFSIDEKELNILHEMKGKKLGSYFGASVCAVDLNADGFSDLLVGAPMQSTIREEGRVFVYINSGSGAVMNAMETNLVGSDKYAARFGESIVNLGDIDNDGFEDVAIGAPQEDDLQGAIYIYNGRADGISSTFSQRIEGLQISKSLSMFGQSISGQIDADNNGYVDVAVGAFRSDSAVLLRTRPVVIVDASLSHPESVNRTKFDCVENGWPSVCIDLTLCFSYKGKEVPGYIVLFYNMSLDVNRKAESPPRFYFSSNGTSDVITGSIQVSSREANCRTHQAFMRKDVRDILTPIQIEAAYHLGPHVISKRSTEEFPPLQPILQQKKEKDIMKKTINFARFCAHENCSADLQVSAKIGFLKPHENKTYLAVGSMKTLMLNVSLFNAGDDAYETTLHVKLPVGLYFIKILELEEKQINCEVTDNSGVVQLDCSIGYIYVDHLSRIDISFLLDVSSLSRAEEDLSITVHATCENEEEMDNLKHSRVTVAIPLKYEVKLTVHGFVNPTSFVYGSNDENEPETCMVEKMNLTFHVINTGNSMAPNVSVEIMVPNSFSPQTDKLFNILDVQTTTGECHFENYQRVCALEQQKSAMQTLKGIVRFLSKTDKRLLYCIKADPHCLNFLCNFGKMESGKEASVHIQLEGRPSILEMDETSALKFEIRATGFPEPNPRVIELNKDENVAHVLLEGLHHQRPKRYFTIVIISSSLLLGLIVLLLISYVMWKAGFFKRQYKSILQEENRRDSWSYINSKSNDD

[8] = calorie-restriction mimetic ROS inhibitors, yeast – validation compound set, pilot screen (AID 2706;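 active means superoxide response below 65% of plate, a cut near 3 SD across the whole screen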;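 further: yeast exposed to compound for one week at 30 degrees C before staining; 100% = mean of all compound wells on the same plate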); details: S. cerevisiae aging, superoxide DHE fluorescence; at 10 µM; stronger effect = lower value
[9] = target: Beta-adrenergic receptor kinase 1 (Homo sapiens) (UniProt P25098); assay: GRK2 binders displacing RNA aptamer, biochemical, validation, human GRK2, bead flow cytometry (AID 488806;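 active means aptamer binding inhibition above 30%, about 3 SD of noise from non-fluorescent compounds; inactive means inhibition at or below 30%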); details: bead-bound GRK2, FAM-aptamer displacement, at 10 µM, stronger effect = higher value
Beta-adrenergic receptor kinase 1 (Homo sapiens), sequence (P25098 whole entry, looked up): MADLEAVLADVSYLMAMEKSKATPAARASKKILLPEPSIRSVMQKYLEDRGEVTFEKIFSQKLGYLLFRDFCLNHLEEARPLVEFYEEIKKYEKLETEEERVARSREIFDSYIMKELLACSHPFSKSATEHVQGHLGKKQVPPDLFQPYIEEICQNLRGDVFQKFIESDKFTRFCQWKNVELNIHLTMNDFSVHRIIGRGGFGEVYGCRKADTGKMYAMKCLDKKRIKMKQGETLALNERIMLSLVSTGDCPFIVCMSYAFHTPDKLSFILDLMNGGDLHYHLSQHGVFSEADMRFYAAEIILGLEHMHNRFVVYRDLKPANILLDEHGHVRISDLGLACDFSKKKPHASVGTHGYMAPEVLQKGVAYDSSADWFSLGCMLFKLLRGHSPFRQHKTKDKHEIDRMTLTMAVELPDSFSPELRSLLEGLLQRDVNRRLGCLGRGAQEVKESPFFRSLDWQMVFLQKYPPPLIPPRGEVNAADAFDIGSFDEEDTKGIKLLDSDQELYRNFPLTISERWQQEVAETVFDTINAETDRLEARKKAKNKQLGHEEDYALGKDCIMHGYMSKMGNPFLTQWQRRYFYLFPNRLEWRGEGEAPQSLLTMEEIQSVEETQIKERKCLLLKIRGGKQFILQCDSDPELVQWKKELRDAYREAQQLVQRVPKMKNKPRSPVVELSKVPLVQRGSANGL

[10] = target: Beta-2 adrenergic receptor (Homo sapiens) (UniProt P07550); assay: agonist-induced loss of surface beta2AR – cell-based, FAP fluorogen, flow cytometry, validation set, pilot screen (AID 504459;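 active means percent response above 42, roughly 3 SD of non-fluorescent test compounds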;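 further: agonist-driven loss of surface beta2AR via internalization measured by FAP dye flow cytometry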); details: Am2.2-beta2AR cells, at 10 µM, stronger effect = higher value
Beta-2 adrenergic receptor (Homo sapiens), sequence (P07550 whole entry, looked up): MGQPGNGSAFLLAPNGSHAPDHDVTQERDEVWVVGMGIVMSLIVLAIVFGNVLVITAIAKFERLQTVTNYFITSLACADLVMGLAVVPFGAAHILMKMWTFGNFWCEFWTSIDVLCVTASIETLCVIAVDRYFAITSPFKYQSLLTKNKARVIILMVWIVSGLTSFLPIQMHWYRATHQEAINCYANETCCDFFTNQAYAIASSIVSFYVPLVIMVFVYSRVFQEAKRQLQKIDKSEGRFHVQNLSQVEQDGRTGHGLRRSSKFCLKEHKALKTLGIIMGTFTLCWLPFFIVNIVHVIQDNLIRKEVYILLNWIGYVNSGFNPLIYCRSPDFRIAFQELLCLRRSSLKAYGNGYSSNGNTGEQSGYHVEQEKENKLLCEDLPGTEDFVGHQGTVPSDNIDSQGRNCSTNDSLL

[11] = target: AP-2 complex subunit beta (Homo sapiens) (UniProt P63010); assay: beta-arrestin/AP2 interaction blockers – biochemical, validation set, GST-AP2 beads, flow cytometry, pilot screen (AID 504541;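 active means inhibition above 54%, about 3 SD of non-fluorescent compounds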;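 further: AP2 carries R879A mutation and is captured from E. coli lysate; bead-bound FITC arrestin peptide fluorescence measuring arrestin peptide binding to AP2; 0% = DMSO wells and 100% = excess unlabeled arrestin peptide control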); details: FITC arrestin peptide, at 10 µM, stronger effect = higher value, AP2 beta2 appendage fragment, R879A mutant
AP-2 complex subunit beta (Homo sapiens), sequence (P63010 whole entry, looked up, the tested form may be a part, one chain of several): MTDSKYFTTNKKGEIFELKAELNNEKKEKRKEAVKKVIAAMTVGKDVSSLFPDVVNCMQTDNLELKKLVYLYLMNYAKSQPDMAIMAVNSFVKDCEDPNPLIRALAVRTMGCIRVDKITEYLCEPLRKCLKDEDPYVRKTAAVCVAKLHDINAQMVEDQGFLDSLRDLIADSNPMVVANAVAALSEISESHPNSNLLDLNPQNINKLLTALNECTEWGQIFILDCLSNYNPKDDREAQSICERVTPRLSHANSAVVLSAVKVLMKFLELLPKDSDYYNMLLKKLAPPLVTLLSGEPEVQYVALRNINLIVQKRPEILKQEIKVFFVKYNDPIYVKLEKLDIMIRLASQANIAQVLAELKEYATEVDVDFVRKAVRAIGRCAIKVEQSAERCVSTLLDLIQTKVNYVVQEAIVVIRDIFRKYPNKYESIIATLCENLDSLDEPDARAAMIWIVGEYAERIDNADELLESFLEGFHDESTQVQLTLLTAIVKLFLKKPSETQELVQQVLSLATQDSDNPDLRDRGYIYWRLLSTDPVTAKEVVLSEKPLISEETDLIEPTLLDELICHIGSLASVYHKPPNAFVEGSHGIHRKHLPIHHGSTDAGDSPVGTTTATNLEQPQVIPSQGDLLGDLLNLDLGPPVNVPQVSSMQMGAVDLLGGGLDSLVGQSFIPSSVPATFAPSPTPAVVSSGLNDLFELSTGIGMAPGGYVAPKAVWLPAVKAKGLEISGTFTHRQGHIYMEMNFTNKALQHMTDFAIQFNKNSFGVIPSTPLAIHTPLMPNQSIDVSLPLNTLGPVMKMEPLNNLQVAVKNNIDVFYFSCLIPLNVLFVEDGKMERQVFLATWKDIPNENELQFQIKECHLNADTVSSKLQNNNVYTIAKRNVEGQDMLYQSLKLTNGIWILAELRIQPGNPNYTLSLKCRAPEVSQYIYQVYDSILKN

[12] = cytosolic pH regulators acting via V-ATPase – S. cerevisiae, pHLuorin, HTS validation (AID 504600; in the data active means response above about 15%;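 further: plate controls were DMSO for no effect and reference compound for full effect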); details: V-ATPase proton transport, at 10 µM, stronger effect = higher value
[13] = tested on: anti-desmoglein-3 scFv antibody binding to human DSG3; assay: blockers of pathogenic pemphigus antibody–desmoglein-3 binding – biochemical, validation compound set, bead-based, flow cytometry, pilot screen (AID 588368;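 active means binding below the plate cutoff, the plate median minus 3 SD, with a reading above zero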;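 further: signal is the median channel fluorescence of bead-bound GFP antibody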); details: Protein G beads, DSG3-Fc, scFv-GFP binding, at 10 µM, stronger effect = lower value
[14] = Nile Red efflux blockade in pump-expressing yeast – validation compound set, multiplex, phenotypic, pilot screen (AID 588506);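 further: Nile Red retained in cells so higher fluorescence means more efflux inhibition; 0 = negative control wells and 1 = enniatin B 25 µM full block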; details: S. cerevisiae pump-expressing triplex, Nile Red efflux flow cytometry; at 10 µM; stronger effect = higher value; the pumps come from Candida albicans
[15] = target: ATP-binding cassette sub-family B member 6 (Homo sapiens) (UniProt Q9NP58); assay: blockers of ABCB6-driven porphyrin uptake – K562-ABCB6 cells, flow cytometry, validation set, pilot screen (AID 588550;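 active means inhibition above the screen-wide mean plus 3 SD, about 51%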;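 further: 0% = DMSO wells and 100% = benzethonium chloride 70 µM positive control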); details: K562-ABCB6 porphyrin accumulation, 1 h, at 10 µM, stronger effect = higher value
ATP-binding cassette sub-family B member 6 (Homo sapiens), sequence (Q9NP58 whole entry, looked up): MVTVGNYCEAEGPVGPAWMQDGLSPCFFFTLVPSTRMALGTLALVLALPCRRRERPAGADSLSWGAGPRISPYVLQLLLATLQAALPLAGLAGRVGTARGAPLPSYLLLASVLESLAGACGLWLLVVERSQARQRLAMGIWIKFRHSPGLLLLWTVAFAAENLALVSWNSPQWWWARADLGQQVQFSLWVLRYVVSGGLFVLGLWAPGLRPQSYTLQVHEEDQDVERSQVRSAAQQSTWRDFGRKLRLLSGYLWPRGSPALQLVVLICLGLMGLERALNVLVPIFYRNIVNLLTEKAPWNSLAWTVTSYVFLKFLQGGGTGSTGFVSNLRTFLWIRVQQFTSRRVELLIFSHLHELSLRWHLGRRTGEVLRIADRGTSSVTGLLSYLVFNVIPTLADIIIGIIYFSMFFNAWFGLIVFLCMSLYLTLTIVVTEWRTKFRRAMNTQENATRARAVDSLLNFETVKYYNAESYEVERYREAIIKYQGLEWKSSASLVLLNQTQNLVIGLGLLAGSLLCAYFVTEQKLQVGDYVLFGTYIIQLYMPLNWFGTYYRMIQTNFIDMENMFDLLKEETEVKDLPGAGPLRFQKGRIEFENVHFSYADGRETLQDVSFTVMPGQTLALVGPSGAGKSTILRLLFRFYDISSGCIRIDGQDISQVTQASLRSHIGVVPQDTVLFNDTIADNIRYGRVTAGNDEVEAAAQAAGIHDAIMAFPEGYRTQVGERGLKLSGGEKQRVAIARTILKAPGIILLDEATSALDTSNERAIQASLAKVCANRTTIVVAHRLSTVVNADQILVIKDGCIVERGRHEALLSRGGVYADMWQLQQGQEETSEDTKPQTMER

[16] = AML differentiation inducers, ER-HoxA9 marrow cells – cell-based, GFP/MAC1 double positive, flow cytometry, validation set, primary screen (AID 588685;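 active means differentiation response of at least 50%, scaled between solvent and reference control, from cells with both markers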;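 further: compound exposure lasts four days before antibody staining and flow analysis; 0% = DMSO wells and 100% = 5 µM fulvestrant positive control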); details: stronger effect = higher value, normalized: vehicle 0, fulvestrant 100

| SMILES | percent of DMSO control GFP [1] | GFP response vs DMSO [2] | percent response of DMSO control [3] | GFP response vs DMSO [4] | GFP response, % of DMSO [5] | double positive events [6] | vesicle binding response [6] | inhibition [7] | superoxide response (% of plate) [8] | aptamer binding inhibition [9] | response [10] | inhibition [11] | response [12] | binding (% of control) [13] | efflux inhibition (fraction of control) [14] | inhibition [15] | differentiation response [16] |
| --- | --- | --- | --- | --- | --- | --- | --- | --- | --- | --- | --- | --- | --- | --- | --- | --- | --- |
| COc1ccc(C2c3c(n[nH]c3C)CC(C)(O)C2C(C)=O)cc1OC (stereo not given) | 87.3% (inactive) | 129% (inactive) | 97.9% (inactive) | 76.5% (inactive) | 90.3% (inactive) | 67.8% | 58.4% (inactive) | 10.3% (inactive) | 106% (inactive) | 4% (inactive) | -2.94% (inactive) | -0.31% (inactive) | 0.84% (inactive) | 103% (inactive) | -0.13 (inactive) | 7% (inactive) | 13.1% (inactive) |
| O=C(c1ccco1)N1CCCN(Cc2nc(-c3ccc4c(c3)OCO4)no2)CC1 | 104% (inactive) | 103% (inactive) | 106% (inactive) | 98.6% (inactive) | 102% (inactive) | 62.2% | 310% (inactive) | -0.45% (inactive) | 102% (inactive) | 2% (inactive) | -9.4% (inactive) | 7.41% (inactive) | -0.63% (inactive) | 94.7% (inactive) | 0.02 (inactive) | 10% (inactive) | -11.5% (inactive) |
| CC(=O)OCC[N+](C)(C)C | 95.9% (inactive) | 116% (inactive) | 101% (inactive) | 83.6% (inactive) | 105% (inactive) | 61.2% and 60.9% | 178% (inactive) and 161% (inactive) | -20.7% (inactive) and 1.44% (inactive) | 90.4% (inactive) and 67.4% (inactive) | 4% (inactive) and 1% (inactive) | -3.17% (inactive) and -8.19% (inactive) | -8.61% (inactive) and -2% (inactive) | 2.52% (inactive) and -3.48% (inactive) | 102% (inactive) and 106% (inactive) | 0.09 (inactive) and 0 (inactive) | 6% (inactive) and 10% (inactive) | 2.46% (inactive) and -2.03% (inactive) |
| COc1cc(-c2nnc(-c3cccs3)o2)cc(OC)c1OC | 102% (inactive) | 106% (inactive) | 99.7% (inactive) | 103% (inactive) | 86.3% (inactive) | 61.1% | 98.4% (inactive) | -1.09% (inactive) | 99.2% (inactive) | 3% (inactive) | -28% (inactive) | 5.76% (inactive) | 33.5% (active) | 101% (inactive) | 0.15 (inactive) | 29% (inactive) | -1.65% (inactive) |
| CCOc1ccc(N2C(=O)CNC2=S)cc1 | 106% (inactive) | 106% (inactive) | 105% (inactive) | 110% (inactive) | 109% (inactive) | 66.1% | 202% (inactive) | -0.27% (inactive) | 105% (inactive) | 2% (inactive) | -17.9% (inactive) | 11.9% (inactive) | -2.61% (inactive) | 106% (inactive) | -0.09 (inactive) | -4% (inactive) | 3.88% (inactive) |
| Nc1ccc(S(=O)(=O)NC(=O)c2ccccc2)cc1 | 100% (inactive) | 103% (inactive) | 96.6% (inactive) | 99.9% (inactive) | 100% (inactive) | 57.6% | 30.6% (inactive) | -6.68% (inactive) | 110% (inactive) | 1% (inactive) | -5.78% (inactive) | -15.4% (inactive) | 5.4% (inactive) | 99.3% (inactive) | -0.07 (inactive) | 11% (inactive) | 1.22% (inactive) |
| CC(C)CC(=O)NC(NC(=O)CC(C)C)c1cccc([N+](=O)[O-])c1 | 101% (inactive) | 102% (inactive) | 111% (inactive) | 100% (inactive) | 100% (inactive) | 60.1% | 118% (inactive) | 1.59% (inactive) | 118% (inactive) | 19% (inactive) | 3.17% (inactive) | 7.92% (inactive) | 3.51% (inactive) | 99% (inactive) | 0.09 (inactive) | 11% (inactive) | -8.96% (inactive) |
| Cc1ccc2c(c1)C(O)(C1COC(C)(C)CC1=O)C(=O)N2C (stereo not given) | 107% (inactive) | 105% (inactive) | 104% (inactive) | 99.1% (inactive) | 98.8% (inactive) | 59.3% | 214% (inactive) | 12.3% (inactive) | 103% (inactive) | 2% (inactive) | -0.64% (inactive) | -0.06% (inactive) | -9.91% (inactive) | 102% (inactive) | 0.05 (inactive) | 12% (inactive) | 23.2% (inactive) |
| O=C1C(O)CC2c3ccccc3CC3(CCCC3)N12 (stereo not given) | 100% (inactive) | 104% (inactive) | 105% (inactive) | 114% (inactive) | 100% (inactive) | 61.4% | 247% (inactive) | -0.43% (inactive) | 106% (inactive) | 1% (inactive) | 48% (active) | -6.78% (inactive) | 0.88% (inactive) | 99.9% (inactive) | 0.08 (inactive) | -110% (inactive) | -18.4% (inactive) |
| CN(C)CC/C=C1\c2ccccc2COc2ccccc21 | 96% (inactive) | 96.6% (inactive) | 90.5% (inactive) | 104% (inactive) | 109% (inactive) | 68.1% | 176% (inactive) | 20.2% (inactive) | 93.9% (inactive) | -3% (inactive) | 0.32% (inactive) | -7.94% (inactive) | 3.08% (inactive) | 79% (active) | -0.04 (inactive) | 6% (inactive) | -6.96% (inactive) |
